The record followed here is PubChem BioAssay (NCATS).

The target in assay [1] is Aldehyde dehydrogenase, mitochondrial (Homo sapiens) (UniProt P05091). The assay is described as follows: qHTS for Inhibitors of the Aldehyde Dehydrogenase Family (ALDH2) Primary screen (AID 2061308). Further: nearly all actives have a fitted effect of over 55% in size.
The target in assay [2] is Retinaldehyde dehydrogenase 3 (Homo sapiens) (UniProt P47895). Kind of assay: qHTS for Inhibitors of the Aldehyde Dehydrogenase Family (ALDH1A3) Primary screen (AID 2061315). In general terms: In qHTS, concentration-response curves come from the screen itself.

Results filed as inconclusive are left out. A call without a number means that no potency is given here. Calls of active or inactive are those of the source. The call rests on the fitted dose curve; in most records, active means well fitted curve in the direction sought with a large enough effect; inconclusive means small, poorly fitted or top-dose-only effect, or another doubt; inactive means no such curve, though single readings can be large; an effect the other way counts as inactive or inconclusive.

As for `O=C(/C=C/c1ccccc1)Nc1cccc(S(=O)(=O)Nc2ccccc2F)c1`, the Potency result in assay [1] and in assay [2] was “inactive” in each case.

Consider `Cc1ccc(NS(=O)(=O)c2cc3c(cc2/C=C/c2ccccc2)NC(=O)CO3)cc1C`, for which the Potency entry in assay [1] and in assay [2] was “inactive” throughout.

Turning to `Fc1cc(F)cc(Nc2nc(NC3CCCC3)nc(C3CO3)n2)c1` (configuration not stated), the Potency entry in assay [1] and in assay [2] was “inactive” throughout.

On to `FC(F)(F)c1ccc(CSc2nc3ncc(Br)cc3[nH]2)cc1`, for which the Potency entry in assay [1] and in assay [2] was “inactive” throughout.

For `Cc1ccnc(NC(=S)N2CCC(Nc3cccc(C(F)(F)F)c3)CC2)c1`, the Potency result in assay [1] and in assay [2] was “inactive” throughout.

With `Fc1cc(Nc2nc(-c3ccncc3)nc3ccccc23)ccc1-c1cccc(OC(F)(F)F)c1`, the Potency entry in assay [1] and in assay [2] was “inactive” each time.

Regarding `CC(C)=CCC[C@](C)(O[C@@H]1O[C@H](CO[C@@H]2O[C@@H](CO)[C@H](O)[C@H]2O)[C@@H](O)[C@H](O)[C@H]1O)[C@H]1CC[C@]2(C)[C@@H]1[C@H](O)C[C@@H]1[C@@]3(C)CC[C@H](O[C@@H]4O[C@H](CO)[C@@H](O)[C@H](O)[C@H]4O[C@@H]4O[C@H](CO)[C@@H](O)[C@H](O)[C@H]4O)C(C)(C)[C@@H]3CC[C@]12C`, the Potency entry in assay [1] and in assay [2] was “inactive” throughout.

For the compound `CCN(CC)CCCCn1c(-c2ccccc2)nc2c(NCc3ccccc3)nc(C)nc21`, the Potency result in assay [1] and in assay [2] was “inactive” in each case.

Regarding `CCN1CCC[C@@H]1CNC(=O)c1ccc2c(c1)NC(=O)/C(=C/c1ccccc1F)S2`, the Potency entry in assay [1] and in assay [2] was “inactive” in each case.

`COc1ccc(C2=Nn3c(nnc3-c3ccccc3F)SC2)cc1OCC1CC1`: the Potency entry in assay [1] and in assay [2] was “inactive” each time.

On to `Cc1c(P(=S)(c2ccccc2)c2ccccc2)c2ccccc2n1Cc1ccccc1`, for which the Potency result in assay [1] and in assay [2] was “inactive” each time.

For `Cc1cc2c(s1)c1cnn(Cc3ccc(Br)cc3)c(=O)c1n2C`, the Potency result in assay [1] and in assay [2] was “inactive” throughout.

For `CC1(C)CCCC2(C)C1C(OC(=O)/C=C/C=C/C=O)C=C1COC(=O)C12O` (configuration not stated), the Potency result in assay [1] and in assay [2] was “inactive” throughout.

As for `CCCn1c(-c2ccc(F)cc2)nc2c(NCCCCN(CC)CC)nc(C)nc21`, the Potency entry in assay [1] and in assay [2] was “inactive” in each case.

Regarding `N#CN1CCC(NC(=O)c2cccc(C(F)(F)F)c2)CC1`, the Potency entry in assay [1] and in assay [2] was “inactive” each time.

Take `COc1cc(O)c(C(CC(=O)N2CCC(c3ccccc3)CC2)c2ccc3c(c2)OCO3)c(OC)c1` (configuration not stated): the Potency result in assay [1] and in assay [2] was “inactive” throughout.

`Cc1cc(N[S+](=O)([O-])c2ccc(NC(=O)Cn3c(=O)oc4ccc(Cl)cc43)cc2)no1`: the Potency entry in assay [1] and in assay [2] was “inactive” throughout.

Turning to `C/C1=C\CC(C)(C)/C=C/C/C(C(=O)O)=C/CC1`, the Potency entry in assay [1] and in assay [2] was “inactive” throughout.

Regarding `O=[S+]([O-])(c1ccc2c(c1)OCCO2)N1CCN([S+](=O)([O-])c2c(F)cc(Br)cc2F)CC1`, the Potency result in assay [1] and in assay [2] was “inactive” throughout.

`O=C(OCC#CCSc1nnc(-c2cccc(F)c2)o1)c1ccc(F)cc1`: the Potency result in assay [1] and in assay [2] was “inactive” each time.

On to `CCC1=CC2CN(C1)Cc1c([nH]c3ccccc13)[C@@](C(=O)OC)(c1cc3c(cc1OC)N(C)[C@H]1[C@@](O)(C(=O)OC)[C@H](OC(C)=O)[C@]4(CC)C=CCN5CC[C@]31[C@@H]54)C2` (some centres not stated), for which the Potency entry in assay [1] and in assay [2] was “inactive” in each case.

In the case of `C=CCSc1nnc(-c2cccc3ccccc23)o1`, the Potency entry in assay [1] and in assay [2] was “inactive” in each case.

For `COc1cc(O)c(C(CC(=O)N2CCC[C@H](C)C2)c2ccc3c(c2)OCO3)c(OC)c1` (some centres not stated), the Potency entry in assay [1] and in assay [2] was “inactive” each time.

Turning to `O=C(OCC#CCSc1nnc(-c2ccc3ccccc3c2)o1)c1cccs1`, the Potency entry in assay [1] and in assay [2] was “inactive” in each case.

`N#Cc1ccc(OC2=NS(=O)(=O)c3ccccc32)cc1`: the Potency result in assay [1] and in assay [2] was “inactive” in each case.

Consider `O=C1CCc2cc(S(=O)(=O)Nc3ccc(Cl)c(Cl)c3)c(F)cc2N1`, for which the Potency entry in assay [1] and in assay [2] was “inactive” each time.

Consider `CC(=O)O[C@@H]1CC[C@@]2(C)C(CC[C@]3(C)C2[C@H](O)C=C2[C@H]4[C@@H](C)[C@H](C)CC[C@]4(C)CC[C@]23C)[C@@]1(C)C(=O)O` (some centres not stated), for which the Potency entry in assay [1] and in assay [2] was “inactive” in each case.

Regarding `O=C(O)c1sc2c(c1-c1nc3ccccc3s1)CCNC2`, the Potency entry in assay [1] and in assay [2] was “inactive” each time.

For the compound `N#Cc1nc(NCCCCO)nc(Nc2ccccc2)n1`, the Potency result in assay [1] and in assay [2] was “inactive” in each case.

For `CC(C)CC(O)C(=O)Nc1cc(C(F)(F)F)ccc1Cl` (configuration not stated), the Potency entry in assay [1] and in assay [2] was “inactive” each time.

Turning to `CC(=O)c1ccc(N2CCN(S(=O)(=O)c3ccc4c(c3)CC(C)N4C(C)=O)CC2)cc1` (configuration not stated), the Potency entry in assay [1] and in assay [2] was “inactive” throughout.

Turning to `CC(=O)c1ccccc1-c1ncc(C)c(NCc2ccc(-c3cccnc3)cc2)n1`, the Potency result in assay [1] and in assay [2] was “inactive” each time.

On to `CCn1c2ccccc2c2cc(Nc3ccnc(NCCCN4CCOCC4)n3)ccc21`, for which the Potency result in assay [1] and in assay [2] was “inactive” each time.

For the compound `COc1ccc(CN(Cc2ccccc2)C(=O)c2ccccc2O)cc1COc1ccc(NC(C)=O)cc1`, the Potency entry in assay [1] and in assay [2] was “inactive” each time.

`COc1nccc(-c2nc(Nc3ccc(F)c(F)c3)c3ccccc3n2)c1Cl`: the Potency result in assay [1] and in assay [2] was “inactive” throughout.

`Cc1nc(NCc2ccccc2)c2nc(-c3ccccc3)n(CCN3CCCCC3)c2n1`: the Potency result in assay [1] and in assay [2] was “inactive” each time.

In the case of `CC1=CCC(O)C2(C)CCC3C(C)C(=O)OC3C12` (configuration not stated), the Potency entry in assay [1] and in assay [2] was “inactive” throughout.

Take `O=S(=O)(c1ccc2c(c1)OCCO2)N1CCN(S(=O)(=O)c2cc(F)c(Br)cc2F)CC1`: the Potency result in assay [1] and in assay [2] was “inactive” throughout.

With `N/C(=N\c1nnc(-c2ccncc2)s1)Nc1ccc(Cl)c(Cl)c1`, the Potency result in assay [1] and in assay [2] was “inactive” in each case.

On to `COCCNc1nc(C)nc2c1nc(-c1ccccc1)n2CCCN1CCCCC1C` (configuration not stated), for which the Potency result in assay [1] and in assay [2] was “inactive” throughout.

Turning to `Cc1ccc(-c2ccc(=O)n(CC(=O)NCCc3ncc[nH]3)n2)cc1`, the Potency entry in assay [1] and in assay [2] was “inactive” throughout.
